The source made the active and inactive calls. A call without a number means that no potency is given here. The call rests on the fitted dose curve; in most records, active means well fitted curve in the direction sought with a large enough effect; inactive means no such curve, though single readings can be large or run the other way.

The assay can be described thus: Retest of LOPAC molecules that induce DNA re-replication in MCF 10A normal breast cells. The following applies: MCF 10A DNA re-replication, Hoechst nuclear intensity, 48 h; series mostly up to 45.1 µM. From the text: NIH Molecular Libraries Probe Production Network [MLPCN] NIH Chemical Genomics Center [NCGC] MLPCN Grant: Fast Track K99 CA136555 Assay Provider: Melvin DePamphilis, NICHD, NIH Assay Overview Eukaryotic cells normally restrict genome duplication to once per cell division. When this process is aberrant, DNA re-replication occurs when cells reinitiate DNA replication before the first round of replication is complete. DNA re-replication induces the DNA damage response, arrests cell proliferation, and triggers apoptosis. The cell cycle components cyclin A, Cdt-1, Cdc6 and geminin are critical regulators of this process and their misregulation results in DNA re-replication in normal and cancer cells. To identify compounds that induce re-replication in normal cells, an image-based assay was used to measure DNA content of nuclei, as detected by the fluorescent DNA binding dye, Hoechst. Cell nuclei were imaged by a fluorescence scanning plate imager and compounds that induce DNA re-replication were identified by the increase of nuclei with elevated fluorescence intensity.
Assay Protocol Summary For screening, 250 cells in 5 uL/well were dispensed into black clear 1536-well plates (Aurora) using a solenoid-based dispenser. Following transfer of 23 nL compound or DMSO vehicle by a pin tool, the plates were incubated 48 hr at 37 C and 5% CO2. After addition of 1 uL/well Hoescht stain, the plates were incubated 40 min at 37 C, 5% CO2 and total intensity of fluorescent objects (nuclei) were enumerated by an Acumen Explorer Ex3 (TTP LabTech) fluorescence scanning plate imager (405 nm excitation, 500-530 nm emission). Keywords: NIH Roadmap, MLPCN, MLI, MLSMR, qHTS, NCGC, DNA replication, cancer
Consider `CC(C)NP(=O)(NC(C)C)OP(=O)(NC(C)C)NC(C)C`, for which the Potency entry is “inactive”. Next, `C=C(C)[C@H]1Cc2c(ccc3c2O[C@@H]2COc4cc(OC)c(OC)cc4[C@@H]2C3=O)O1`: 755 nM (active); `COc1cc2c(c(OC)c1OC)-c1ccc(OC)c(=O)cc1[C@@H](NC(C)=O)CC2`: “inactive”.

These data come from PubChem BioAssay AID493166 (National Center for Advancing Translational Sciences (NCATS), 2011).
